Measured values published in the supplement of paper PMC4166925.
± gives the standard deviation of the averaged measurements. Whole data set: some 33,000 sequences, median “E-score (dimensionless, -0.5 to 0.5)” near -0.049, cut for the highest 2% near 0.37. The sample as a whole holds a higher share of the highest values than the screen did.

Tested on: T1, PmTbr T-box DNA-binding domain (GST fusion)
T1 sequence: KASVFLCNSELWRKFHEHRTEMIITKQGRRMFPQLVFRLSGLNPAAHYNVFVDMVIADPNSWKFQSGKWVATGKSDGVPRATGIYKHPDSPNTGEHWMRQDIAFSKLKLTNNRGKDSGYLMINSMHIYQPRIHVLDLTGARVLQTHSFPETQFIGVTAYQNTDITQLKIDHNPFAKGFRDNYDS
Assay: PBM E-score of 8-mer (E-score (dimensionless, -0.5 to 0.5)); Tbr is Tbrain of the sea star Patiria miniata (Pm) or the sea urchin Strongylocentrotus purpuratus (Sp); higher = stronger binding preference
Conditions: the construct has about 5 more residues each side
Protocol: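 Universal protein-binding microarray (Agilent AMADID 016060, 60-bp probes with a 35-bp variable region) incubated with 200 nM GST-fused Patiria miniata Tbr T-box DNA-binding domain (residues 272-466) in PBS pH 7.5. Scored for every ungapped 8-mer (given with its reverse complement) by the Universal PBM Analysis Suite as E-score (modified Wilcoxon-Mann-Whitney enrichment, range -0.5 to 0.5; >0.45 counts as bound) and Z-score of median probe intensity. Two replicate arrays (datasets 1 and 2).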
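Further: 200 nM protein in PBS on universal arrays averaged over duplicate arrays.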

| Sequence | PBM E-score of 8-mer |
| --- | --- |
| GTCACAGA | 0.0466 ± 0.051 |
| ACACCCGA | 0.422 ± 0.012 |
| GCACGTGC | 0.2695 ± 0.0011 |
| CTTCACAA | 0.225 ± 0.058 |
| AGTGCCAA | 0.3809 ± 0.0024 |
| AAAGTGAA | -0.00138 ± 0.15 |
| ATGTCCAG | -0.0643 ± 0.0044 |
| ACGGCTAC | -0.0169 ± 0.0055 |
| AGCAACAG | 0.0636 ± 0.029 |
| CGTTGTGA | 0.2 ± 0.0095 |
| AAAAGGTG | 0.442 ± 0.012 |
| GGCATTAC | -0.165 ± 0.0079 |
| CCTGACAC | 0.435 ± 0.0077 |
| CAGGCACC | -0.0396 ± 0.032 |
| GACCTATC | -0.0538 ± 0.05 |
| GTCCCCTA | -0.175 ± 0.076 |
| GGACACAC | 0.101 ± 0.0014 |
| GAGGAATA | -0.274 ± 0.02 |
| ACGTGTGC | 0.174 ± 0.035 |
| CGCACCAA | 0.251 ± 0.04 |
| CTTGGAAA | -0.0932 ± 0.023 |
| AAACTATC | -0.215 ± 0.063 |
| CATTAGAC | -0.177 ± 0.0077 |
| ACGAAGCT | -0.143 ± 0.014 |
| CTTTGCGA | 0.0629 ± 0.022 |

| Sequence | PBM E-score of 8-mer |
| --- | --- |
| GAGTGTCC | -0.0246 ± 0.07 |
| ACCTTTAT | 0.0337 ± 0.024 |
| AACCTCGA | 0.0311 ± 0.022 |
| CGAGGCCC | -0.297 ± 0.064 |
| GCTGTCAA | 0.323 ± 0.014 |
| ATGCGAAC | 0.13 ± 0.018 |
| ATCCCCAA | -0.227 ± 0.063 |
| CGCACCAG | 0.2978 ± 0.0014 |
| GATTCAGA | -0.206 ± 0.0085 |
| GTTAAGCA | 0.0703 ± 0.02 |
| CGCTATAA | 0.164 ± 0.045 |
| CAAGGTGA | 0.406 ± 0.0091 |
| CAGAGGTC | -0.0549 ± 0.0023 |
| GGACACCC | 0.242 ± 0.037 |
| CGTTATCC | -0.058 ± 0.009 |
| CCCGACAC | 0.388 ± 0.012 |
| GCACACTA | 0.102 ± 0.027 |
| GGTCGCAA | 0.205 ± 0.0044 |
| GCACTTAC | 0.178 ± 0.015 |
| AGATGCCA | -0.00611 ± 0.051 |
| ATTGTCAG | 0.134 ± 0.026 |
| AGTGTCAT | 0.387 ± 0.0042 |
| CTCGGGAC | -0.18 ± 0.058 |
| ATTGTTAC | 0.194 ± 0.057 |
| CTATAGAA | -0.129 ± 0.058 |

| Sequence | PBM E-score of 8-mer |
| --- | --- |
| ACCACCAC | 0.0224 ± 0.049 |
| CGACACGA | 0.183 ± 0.071 |
| TATGTCAA | 0.0912 ± 0.063 |
| ATCAGAAT | -0.106 ± 0.065 |
| ATAAACGG | -0.131 ± 0.087 |
| AACATTTG | 0.0235 ± 0.04 |
| AACGAGTC | -0.154 ± 0.018 |
| TGCCCACA | -0.0968 ± 0.015 |
| CATAGATA | -0.161 ± 0.051 |
| CCATAGGA | -0.0411 ± 0.059 |
| ACTGCGAG | 0.179 ± 0.04 |
| CACCTCTG | 0.4165 ± 0.00058 |
| ATGGCGGA | -0.225 ± 0.027 |
| CTCCACAC | 0.341 ± 0.0092 |
| ACACACAT | 0.288 ± 0.013 |
| AACTTCCG | -0.141 ± 0.013 |
| AACCTGTC | 0.30927 ± 0.00016 |
| TGTCTAAA | -0.0695 ± 0.011 |
| CTGCGATA | 0.169 ± 0.046 |
| GCTCGCAC | 0.42 ± 0.025 |
| ATCTCTCA | 0.226 ± 0.023 |
| AAGCGCCC | -0.0238 ± 0.0037 |
| CCAACACC | 0.443 ± 0.011 |
| AGGTGGCG | 0.412 ± 0.023 |
| AGGTGCCG | 0.439 ± 0.0092 |

| Sequence | PBM E-score of 8-mer |
| --- | --- |
| CTGTCAAC | 0.338 ± 0.011 |
| CATCTATC | -0.196 ± 0.023 |
| ATGTGAAA | 0.287 ± 0.019 |
| ATAGGTGC | 0.414 ± 0.0057 |
| AAACCAAG | -0.0652 ± 0.0092 |
| CACCTACC | 0.413 ± 0.015 |
| GAGAAAAC | 0.0669 ± 0.12 |
| GTGCTTGA | 0.00432 ± 0.026 |
| CACAGGTG | 0.461 ± 0.0062 |
| GAACTGAA | -0.228 ± 0.021 |
| ATGGTGAG | 0.223 ± 0.0051 |
| GGTTGACA | 0.3518 ± 0.0019 |
| GCAAGCCA | -0.221 ± 0.037 |
| GGAGTTCA | -0.0635 ± 0.036 |
| GCATTGCA | -0.0859 ± 0.03 |
| TACTTAAA | -0.246 ± 0.057 |
| GGGTGCGA | 0.4765 ± 0.0031 |
| ACCCTACG | 0.0529 ± 0.027 |
| CGCCTGAG | 0.0681 ± 0.047 |
| CCGCACCA | 0.187 ± 0.0087 |
| CACCTAGC | 0.418 ± 0.0047 |
| AAAAGACT | -0.205 ± 0.034 |
| CAGGCGTA | -0.0498 ± 0.043 |
| CAGCATTA | -0.0723 ± 0.024 |
| CCAAGTGA | 0.146 ± 0.01 |

| Sequence | PBM E-score of 8-mer |
| --- | --- |
| ATTCAGAG | -0.13 ± 0.0013 |
| AATGTGTC | 0.425 ± 0.0071 |
| AAGGTGAT | 0.424 ± 0.021 |
| ACTATGCT | 0.00416 ± 0.025 |
| CCGACGCA | -0.0454 ± 0.012 |
| CTAGATTC | 0.139 ± 0.039 |
| GCCATGTA | -0.101 ± 0.045 |
| CACAGCGA | 0.0526 ± 0.053 |
| CGCACCGC | 0.222 ± 0.063 |
| AACACCCG | 0.428 ± 0.0098 |
| CATCACAG | 0.109 ± 0.038 |
| AAGCGCGC | 0.106 ± 0.015 |
| GGTGACAC | 0.4691 ± 0.0035 |
| CCTAACAC | 0.4369 ± 0.0041 |
| ACGAGGTC | -0.113 ± 0.027 |
| AGTAACAC | 0.393 ± 0.025 |
| AAGTGCCC | -0.143 ± 0.0036 |
| CCACATTA | 0.126 ± 0.0023 |
| CTTCAATC | 0.0436 ± 0.043 |
| GAGCGCAC | -0.0637 ± 0.099 |
| CCACCTCC | 0.305 ± 0.024 |
| CGTGTGAA | 0.4524 ± 0.0013 |
| AAAACATT | -0.0945 ± 0.013 |
| CGAGATCC | 0.0268 ± 0.01 |
| AAAGGTAC | -0.152 ± 0.021 |

| Sequence | PBM E-score of 8-mer |
| --- | --- |
| AGGTGACC | 0.172 ± 0.052 |
| ACACCACC | 0.405 ± 0.0043 |
| CTCTTCTA | -0.215 ± 0.1 |
| CAACTGAG | 0.0533 ± 0.042 |
| ATCACACA | 0.418 ± 0.01 |
| GCTCGCCC | -0.213 ± 0.052 |
| ATAAGGTA | 0.0248 ± 0.096 |
| TACACATA | 0.115 ± 0.032 |
| GGCGACAC | 0.402 ± 0.019 |
| AGAGCACT | -0.194 ± 0.044 |
| ACGTGTGG | 0.362 ± 0.017 |
| CCCAGGTA | -0.102 ± 0.03 |
| GCACCTCC | 0.4324 ± 0.002 |
| ATGTCAAC | 0.171 ± 0.006 |
| GACAACAC | 0.391 ± 0.014 |
| AACCTATC | -0.165 ± 0.17 |
| GCTGTGAC | 0.208 ± 0.037 |
| AACCTTTA | -0.0895 ± 0.057 |
| GCAACAAC | 0.0808 ± 0.019 |
| AGGCGAAA | -0.0128 ± 0.028 |
| AGGAGAAA | -0.109 ± 0.19 |
| AACACCTT | 0.4857 ± 0.0013 |
| CTGTGAGA | 0.314 ± 0.0081 |
| TCCTAGAA | -0.0822 ± 0.13 |
| CGCTCACC | 0.0475 ± 0.083 |

| Sequence | PBM E-score of 8-mer |
| --- | --- |
| ACAACGCA | 0.105 ± 0.03 |
| AAACACCT | 0.4565 ± 0.0016 |
| ATGTGTTG | 0.398 ± 0.008 |
| GCCCACTA | -0.0431 ± 0.011 |
| AACACCCC | 0.433 ± 0.0072 |
| CTCAAGAG | 0.00045 ± 0.0019 |
| AGGTGTGC | 0.44 ± 0.0051 |
| AAAGTGCG | 0.315 ± 0.013 |
| AAACCTGT | 0.0415 ± 0.013 |
| CCCCAGAC | -0.109 ± 0.082 |
| AGAGTGCA | 0.0698 ± 0.0037 |
| ATACTTGG | -0.174 ± 0.046 |
| ACTGACAT | 0.0983 ± 0.064 |
| GCTTGCGA | 0.105 ± 0.024 |
| ACAGCTCA | 0.237 ± 0.0098 |
| ACACGTCT | 0.355 ± 0.021 |
| CATCAGGG | -0.024 ± 0.045 |
| AAGGTGAC | 0.426 ± 0.011 |
| ATTAACAA | 0.173 ± 0.14 |
| TCTGCGAA | 0.201 ± 0.038 |
| GACCTCGA | -0.0343 ± 0.13 |
| TCGTGTCA | 0.305 ± 0.0037 |
